Compound activity: PubChem, National Center for Advancing Translational Sciences (NCATS)
RORg inh = blocks mouse ROR gamma transcriptional activity; P51450; Drosophila S2 Gal4-RORgamma UAS-luciferase reporter, 20 h; Potency, µM (highest dose often 53.6 µM), for the others: at the highest dose activity change, negative = inhibition, usual class: inhibitors; 5.4% of 310,000 active; AID 2551; also: % is scaled to controls: 0 for no effect and ±100 for the full control effect; nearly all actives have a fitted effect of over 60% in size
Target sequence (P51450 whole entry, looked up, the tested form may be a part): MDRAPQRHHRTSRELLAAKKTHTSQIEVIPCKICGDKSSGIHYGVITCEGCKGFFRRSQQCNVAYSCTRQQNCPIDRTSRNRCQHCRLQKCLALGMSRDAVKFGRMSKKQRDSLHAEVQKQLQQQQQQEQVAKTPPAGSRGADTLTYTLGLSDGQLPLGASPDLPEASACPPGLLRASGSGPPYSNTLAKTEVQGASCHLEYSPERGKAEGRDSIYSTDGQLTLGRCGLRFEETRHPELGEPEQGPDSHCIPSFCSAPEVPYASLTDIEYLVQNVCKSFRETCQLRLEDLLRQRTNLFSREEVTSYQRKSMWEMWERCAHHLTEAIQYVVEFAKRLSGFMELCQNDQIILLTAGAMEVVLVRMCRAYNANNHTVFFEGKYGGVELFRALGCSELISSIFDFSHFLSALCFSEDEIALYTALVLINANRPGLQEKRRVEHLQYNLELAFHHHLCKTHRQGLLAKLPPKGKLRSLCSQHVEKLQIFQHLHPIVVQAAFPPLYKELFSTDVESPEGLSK
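ROR gamma transcriptional activity was tracked as Gal4-UAS luciferase output in stably transfected Drosophila Schneider cells, with compound added 1 hr before 700 uM copper sulfate induction and a 20 hr ambient-temperature incubation.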
SW480 rereplic = induces DNA re-replication in SW480 colon adenocarcinoma cells; SW480 DNA re-replication, Hoechst DNA content imaging, 48 h; Potency, µM (titrated, usually from 46.1 µM), for inactives: at the top dose re-replication activation, actives largely listed as activators; 1.8% of 340,000 active; AID 624297; also: % of control where 0% means no effect; nearly all actives have a fitted effect of over 55% in size
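SW480 cells exposed to compounds for 48 hr at 37 C, 5% CO2, then Hoechst-stained 40 min. Nuclear DNA content imaged by fluorescence scanning (405 nm excitation, 500-530 nm emission); re-replication scored as increased high-intensity nuclei.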
KB-V1 cytotox = KB-V1 MDR subline cytotoxicity | AID 1347076 | 3.4% of 400,000 active | Potency, µM (series often up to 46.1 µM), hits mostly cytotoxic | KB-V1 MDR cells viability, CellTiter-Glo, 72 h; also: % is scaled to controls: 0 for no effect and ±100 for the full control effect; nearly all actives have a fitted effect of over 60% in size
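Compound-treated KB-V1 multidrug-resistant cells, 72 h, 37 degrees C; viability by CellTiter-Glo. Fitted qHTS curves give the values.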
KB-3-1 tox = KB-3-1 parental cell cytotoxicity | KB-3-1 viability, CellTiter-Glo ATP luminescence, 72 h | 1.4% of 400,000 active | AID 1347075 | Potency, µM (titrated, usually from 46.1 µM), hits mostly cytotoxic; also: % is scaled to controls: 0 for no effect and ±100 for the full control effect; nearly all actives have a fitted effect of over 60% in size
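Cells are dispensed, compounds pinned in, plates held at 37 °C for 72 h, then CellTiter-Glo is added and luminescence read after 10 minutes. Cell line: parental KB-3-1 in phenol-red-free DMEM, 10% FBS.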
MCF10A rereplic = DNA re-replication induction in MCF 10a cells; MCF 10A DNA re-replication, Hoechst nuclear intensity, 48 h; Potency, µM (highest dose often 46.1 µM), for inactives: top-dose activity, positive = re-replication, most hits filed as activators; 2.9% of 350,000 active; AID 624296; also: % of control where 0% means no effect; nearly all actives have a fitted effect of over 50% in size
VP16 counter = inhibits Gal4-VP16 luciferase reporter, ROR gamma counter-screen; 3.5% of 310,000 active; Potency, µM (titrated, usually from 53.6 µM), for inactives: at the top dose activity, negative = inhibition, usual class: inhibitors; Drosophila S2 Gal4-VP16 UAS-luciferase, luminescence, 20 h;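 also: Gal4-VP16 expression switched on by copper sulfate through the metallothionein promoter; % is scaled to controls: 0 for no effect and ±100 for the full control effect; nearly all actives have a fitted effect of over 50% in size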
Active calls of the source: *; i = inactive; ? = inconclusive; · = no result shown; [ ] = dose if it differs, or a comment. Sampled rows, rich in hits. Any-hit rate of the full collection: about 10%. Calls follow the shape of the dose curve; as a rule, active = well fitted curve in the direction sought with a large enough effect; inconclusive = small, poorly fitted or top-dose-only effect, or another doubt; inactive = no such curve, though single readings can be large; an effect the other way counts as inactive or inconclusive. Potency is read from the fitted curve at half-maximal effect.

SMILES	RORg inh	SW480 rereplic	KB-V1 cytotox	KB-3-1 tox	MCF10A rereplic	VP16 counter
Cn1ncc([N+](=O)[O-])c1C(=O)Nc1nc2ccccc2n1CCN1CCCCC1	3.5µM*	0%	?	i	?	?
Cn1c(=O)n(-c2ccc(F)c(Cl)c2)c(=O)c2sc3ccccc3c21	·	·	i	i	·	·
CCCN1CCN(c2nnc(-n3cccc3C(=O)Nc3ccccc3C(F)(F)F)s2)CC1	·	·	i	i	·	·
C/C(=N\NC(=O)c1c(Cl)cnn1C)c1cccc(NC(=O)COc2ccccc2)c1	8%	4%	i	i	16µM*	7%
CCn1c(=O)cc(C(=O)OC)sc1=Nc1ccc(F)c(F)c1	22µM*	-1%	i	?	?	?
CCN(c1ccc(NS(=O)(=O)c2cc(Cl)ccc2Cl)cc1)C(C)C	?	?	?	?	23µM*	0%
Cc1c(Cl)ccc2c(C(=O)NC(C)c3ccncc3)cc(-c3ccncc3)nc12 (configuration not stated)	?	·	·	·	·	13µM*
O=C(Cn1nc(CNc2ccc(Br)cc2)[n+]2c1CCCCC2)c1ccc([N+](=O)[O-])cc1	?	-7%	i	13µM*	7%	?
Fc1ccccc1-c1n[nH]c(=S)n1/N=C/c1c[nH]c2ccccc12	?	-10%	i	i	1%	-2%
COCCNC(=O)c1c(N)n(-c2ccccc2)c2nc3ccccc3nc12	1%	21µM*	i	i	?	-22%
Cc1cc(NC(=O)c2ccccc2F)on1	-21%	21µM*	i	i	3%	-8%
CCCCCCC1Cc2cc(OC)c(OC)cc2C(C(C(=O)OCC)C(=O)OCC)O1 (configuration not stated)	16%[10 µM]	·	·	·	·	5%[10 µM]
Cc1nn(Cc2ccccc2Cl)c2sc(C(=O)Nc3ccccc3N3CCOCC3)cc12	37%	174%	?	?	9.2µM*	-23%
CC1(C)COC(c2ccc(F)c([N+](=O)[O-])c2)=N1	-30%	?	?	?	23µM*	-11%
CCC(=O)Nc1nn(C)c2nc3c(C)cccc3cc12	9%	21µM*	i	i	6.5µM*	-6%
O=C(O)c1ccccc1-c1ccccc1C(=O)Nc1ccccc1	-1%	-7%	i	i	1%	-6%
CCOC(=O)C1CCC(CN(Cc2ccc(OC)cc2)S(=O)(=O)c2ccc(F)c(C(=O)Nc3cc(Cl)ccc3OC)c2)CC1 (configuration not stated)	·	·	i	?	·	·
COc1cc(SC)ccc1C(=O)Nc1ccc(C)cc1C	35%	1%	9.2µM*	i	?	3%
CCc1ccc(-n2c(C)cc(/C=N/NC(=O)OC)c2C)cc1	11%	?	i	i	5%	-1%
CC(C)Cn1c2c(c(O)c(C(=O)Nc3nccs3)c1=O)CCCC2	-19%[10 µM]	?	7.3µM*	?	7%	0%
CCOC(=O)C1=C(C)N=c2s/c(=C\c3ccc(OCC(=O)O)cc3)c(=O)n2C1c1ccc(Cl)cc1 (configuration not stated)	31%	-56%[1.84 µM]	i	i	18µM*	-13%
COc1ccccc1CNc1nc(=S)[nH]c2cc(OC)c(OC)cc12	-64%	3.3µM*	i	i	-3%	?
CC(=O)Oc1ccc(Cn2c(C)c(C(=O)NC3CC3)sc2=O)cc1	·	·	i	i	·	·
CC(C)COC(=O)c1cccc2c1-c1ccccc1/C2=N\O	?	1%	i	i	18µM*	11µM*
CCOC(=O)C1CCN(C(=O)CSc2n[nH]c(-c3ccc(F)cc3)n2)CC1	·	·	i	i	·	·
SMILES	RORg inh	SW480 rereplic	KB-V1 cytotox	KB-3-1 tox	MCF10A rereplic	VP16 counter
Cc1cccc(C)c1-n1nnnc1C1c2ccccc2C(=O)N1CCc1ccc(O)cc1 (configuration not stated)	·	·	i	i	·	·
Cc1ccc(S(=O)(=O)N(Cc2ccccc2)c2ccccc2C(=O)N2CCCCC2)cc1	-31%	18µM*	?	i	?	-11%
COC(=O)[C@]12CCCCC=C1N(Cc1ccc3c(c1)OCO3)C(=O)[C@H](CC(=O)N1CCN(C(=O)C3CC3)CC1)C2	·	·	i	i	·	·
COC(=O)[C@]12CCCCC=C1N(Cc1ccccc1)C(=O)[C@H](CC(=O)NCc1ccccc1)C2	·	·	?	i	·	·
COc1cc(-c2nnc(-c3ccccc3)o2)cc(OC)c1OC	?	-3%	9.2µM*	i	23%	-12%
COc1ccccc1C(=O)Nn1c(C)nc2ccccc2c1=O	-16%	1%	i	i	-1%	-3%
CCNC(=S)N/N=C(\C)c1cccc([N+](=O)[O-])c1	4µM*	9%	i	i	-3%	4.5µM*
CCN1CCN(c2nc(Nc3cccc(C)c3)nc(N)c2[N+](=O)[O-])CC1	-1%	0%	4.1µM*	i	0%	-1%
C/C(=N\NC(=S)NCc1ccccc1)c1ccc(Cl)s1	1.4µM*	-23%	i	i	2%	8.9µM*
S=c1[nH]c2cnccc2n1Cc1ccccc1	?	0%	i	i	-2%	14%
CCC(=O)c1cc(F)c(N2CCN(C(=O)Cc3ccccc3)CC2)cc1C	11%	10%	?	i	9%	13µM*
Cc1ccc2c(c1)nnn2C1CCN(C(=O)Nc2ccccc2C)CC1	-4%	-30%	i	i	-2%	-1%
O=C(N/N=C/c1cc([N+](=O)[O-])ccc1O)NC12CC3CC(CC(C3)C1)C2	3.5µM*	·	i	i	?	?
COC(=O)C1(C(C)=O)CC2=CC[C@@H]3C(=O)N(c4ccccc4)C(=O)[C@@H]3[C@@H]2Cc2ccccc2[C@@H]1C[N+](=O)[O-] (some centres not stated)	0%	·	·	·	·	-8%
COCCCn1c(C23CC4CC(CC(C4)C2)C3)n[nH]c1=S	5µM*	12%	i	i	3%	6.3µM*
O=c1c(O)c(-c2ccccc2)oc2ccccc12	4µM*	5%	i	i	?	7.1µM*
CCCCNc1nc2c(c(=O)n(C)c(=O)n2C)n1CCC	?	-17%	i	i	3%	-19%
Cc1ccc(Nc2nc(NCc3ccco3)nc3nccnc23)c(C)c1	·	·	i	i	·	·
CCOc1ccc(Nc2ncnc3c2nc2n3CCCCC2)cc1	·	·	i	i	·	·
COc1cccc(C2=NNC(=NCc3ccccc3)SC2)c1	8.9µM*	14%	i	i	21%	5%
CN(C)c1ccc(/C=C/c2sc3ccccc3[n+]2CCCCI)cc1	·	·	23µM*	?	·	·
Cc1ccc(S(=O)(=O)c2c(COC(=O)c3ccccc3Cl)c(-c3ccccc3)nn2C)cc1	-11%	21%	?	i	?	7%
